Our source for the growth values is PubChem BioAssay (NCI).

Holding throughout (assay): NCI-60 one-dose screen, 48 h (100 = growth as untreated, 0 = no growth, -100 = all killed)
Holding throughout (conditions): 10 µM unless noted

In assay [1] the test system is SK-MEL-2 melanoma.
Assay [2] deals with EKVX NSCLC.
For assay [3], the system named is SN12C renal.
For assay [4], the system named is UO-31 renal.
Assay [5] relates to TK-10 renal.
Assay [6] has as its system ACHN renal.
In assay [7] the test system is CAKI-1 renal.
In assay [8] the test system is A498 renal.
In assay [9] the test system is CCRF-CEM leukemia.
The subject of assay [10] is MOLT-4 leukemia.
The test system of assay [11] is RPMI-8226 leukemia.
Assay [12] relates to OVCAR-8 ovarian.
Assay [13] has as its system OVCAR-5 ovarian.
The test system of assay [14] is OVCAR-4 ovarian.
For assay [15], the system named is SK-OV-3 ovarian.
Assay [16] has as its system IGROV1 ovarian.
Assay [17] concerns OVCAR-3 ovarian.
The subject of assay [18] is HS 578T breast.
Assay [19] deals with NCI/ADR-RES ovarian.

The panel holds about 83,000 compounds, 20% with a hit somewhere; the sample as a whole holds those more often.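 96-well plates, one dose, 48 hours. Percent growth reported; active if below 10.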 Values without a mark were called inactive. Activity calls are given as the source filed them.

As to `O=C(COc1ccc(/C=C2\CSc3ccccc3C2=O)cc1)Nc1nccs1`, the growth in assay [1] is 83.5%; in assay [2], 129%; in [3], 95.2%; in [4], 75.7%; in assay [5], 85.5%; in assay [6], 104%. Also, the growth in assay [7] was 87.5%; in assay [8] it was 159%; in [9], -66.1% (active); in [10] it was -30% (active); in assay [11], -11% (active); in assay [12] it was 79.4%. The growth was 92.6% in assay [13]; 104% in assay [14]; 127% in assay [15]; -51.8% (active) in assay [16]; 87.5% in assay [17]; 135% in assay [18]. Also, the growth in assay [19] is 80.1%.
Turning to `N#Cc1c(N)n(CCNC(=O)c2ccccc2)c2nc3ccccc3nc12`, the growth is 90.3% in assay [1]; 123% in assay [2]; 120% in [3]; 89.4% in [4]; 102% in [5]; 118% in [6]. Besides, the growth in assay [7] is 115%; in assay [8], 135%; in [9] it was 133%; in [10], 44.7%; in assay [11], 179%; in assay [12] it was 102%. Also, the growth in assay [14] is 114%; in [15], 120%; in [16], 76.3%; in assay [17], 81.9%; in assay [18], 179%; in assay [19] it was 87.7%.
With `Cc1c(/C=C/[N+](=O)[O-])ccc2c1[nH]c1ccccc12`, the growth is 93.5% in assay [1]; 98.6% in assay [2]; 99.7% in assay [3]; 94.3% in assay [4]; 93.2% in assay [5]; 111% in assay [6]. Also, the growth in assay [7] was 102%; in [8] it was 83.6%; in assay [9], 87%; in assay [10], 94.9%; in [11], -15% (active); in [12] it was 94.1%. Further, the growth was 106% in assay [13]; 116% in assay [14]; 114% in [15]; 101% in assay [16]; 123% in assay [17]; 104% in assay [18]. Moreover, the growth in assay [19] was 108%.
With `COc1cc(CNc2oc(-c3ccccc3)c(-c3ccccc3)c2C#N)cc(CN2CCN(C)CC2)c1O`, the growth in assay [1] is 82.4%; in [2] it was 65.6%; in assay [3] it was 77.4%; in assay [4], 51.5%; in assay [5] it was 91.9%; in [6], 65.7%. Further, the growth in [7] was 66%; in assay [8], -7.97% (active); in assay [9], 45.6%; in [10], -13.7% (active); in assay [11], 2.73% (active); in [12] it was 94.5%. For the same compound, the growth in [13] is 63.8%; in [14] it was 55%; in [15], 95.9%; in assay [16], 71.2%; in assay [17] it was 80.2%; in assay [18] it was 70.5%. In addition, the growth in [19] was 75.3%.
As for `Cc1cc(NS(=O)(=O)c2ccc(-c3cnc(C4CC4)o3)cc2)ccc1Cl`, the growth is 45.3% in [1]; 28.5% in assay [2]; 48.4% in assay [3]; 46.5% in assay [4]; 54.3% in assay [5]; 40.4% in assay [6]. Besides, the growth in assay [7] was 34.7%; in [8] it was -17.8% (active); in [9], 14.4%; in assay [10], 17.8%; in assay [11], 24.8%; in [12], 12.9%. For the same compound, the growth in assay [13] is 22%; in assay [14], 44.7%; in assay [15], 32.4%; in assay [16], 27.7%; in assay [17] it was -20.9% (active); in assay [18], 11.9%. Further, the growth in assay [19] is 0.314% (active).
In the case of `Cc1nc2ccccc2n1C(=O)C[C@@H]1NC(=S)NC1=O`, the growth in [1] is 113%; in assay [2] it was 93.6%; in [3], 103%; in assay [4] it was 78.3%; in assay [5], 90.9%; in assay [6], 96.5%. Moreover, the growth in [7] was 91.5%; in assay [8] it was 94.9%; in assay [9], 109%; in assay [10], 100%; in assay [11], 111%; in assay [12], 93.6%. Further, the growth in assay [13] is 85.6%; in [14] it was 101%; in assay [15] it was 100%; in assay [16] it was 94.8%; in [17] it was 108%; in [19], 101%.
Regarding `CSc1nc(Nc2cccc(NC(=O)/C(C#N)=C/c3c(Cl)cccc3Cl)c2)c(C#N)c(-c2cccc([N+](=O)[O-])c2)n1`, the growth in [1] was 52.8%; in [2] it was 56.7%; in assay [3], 44.6%; in [4] it was 33.7%; in [5], 99.6%; in [6] it was 57.9%. Moreover, the growth in assay [7] is 24.5%; in [8] it was 73.5%; in assay [9] it was 43.3%; in [10], 23.9%; in assay [11] it was 26.8%; in assay [12] it was 53.6%. Further, the growth in [13] was 67.5%; in assay [14], 49.7%; in assay [15], 99.2%; in [16], 29.2%; in [17], 31%; in assay [18], 66.9%. Moreover, the growth in assay [19] was 60.5%.
On to `Cc1ccc(OC(=O)c2ccc(Cl)cc2)cc1`, for which the growth in assay [1] was 103%; in assay [2] it was 99.1%; in assay [3] it was 95.9%; in assay [4] it was 102%; in assay [5] it was 98.2%; in assay [6] it was 95.6%. Moreover, the growth is 81.8% in assay [7]; 114% in assay [8]; 55.9% in [9]; 113% in assay [10]; 92.4% in assay [11]; 96.7% in assay [12]. The growth in [13] was 97%; in assay [14], 79.8%; in assay [15], 116%; in [17] it was 99.9%; in assay [18] it was 110%; in assay [19], 107%.
For the compound `COc1cc(/C=C/c2cc(O)c3cc(C(C)=O)c(=O)oc3c2)cc2c1O[C@]1(C)CC[C@@H](O)C(C)(C)[C@H]1C2`, the growth in assay [1] was 50.1%; in [2] it was 59.3%; in [3], 64.7%; in assay [4], -42.8% (active); in assay [5], 97.9%; in assay [6], 40.9%. For the same compound, the growth was 29.8% in assay [7]; -51.5% (active) in assay [8]; 22.1% in assay [9]; -5.7% (active) in assay [10]; -22.6% (active) in assay [11]; 84.4% in [12]. For the same compound, the growth in assay [14] is 66.1%; in assay [15], 64.2%; in assay [16], 53.1%; in assay [17] it was 84.6%; in [18], 2.8% (active); in assay [19], 83.6%.
`COc1ccc(-c2cc(NC(=O)Nc3ccc4ncsc4c3)no2)cc1`: the growth in assay [1] is 112%; in assay [2] it was 95.9%; in assay [3], 96.3%; in assay [4], 106%; in [5], 104%; in [6] it was 99.6%. For the same compound, the growth in assay [7] was 91%; in assay [8], 100%; in [9] it was 106%; in [10], 96.1%; in [11] it was 92.6%; in [12], 102%. Also, the growth in [13] was 98.6%; in assay [14], 96.2%; in assay [15] it was 118%; in assay [16], 107%; in assay [17] it was 114%; in assay [18], 93.3%. The growth in assay [19] was 106%.
Turning to `O=S(=O)(Nc1ccc(I)cc1F)c1ccc(-c2cnc(C3CC3)o2)cc1`, the growth in assay [1] is 40.7%; in assay [2], 68.5%; in assay [3] it was 71.5%; in assay [4], 70.1%; in assay [5] it was 88.6%; in assay [6], 77.2%. Also, the growth was 40.9% in [7]; -10% (active) in assay [8]; 61.1% in assay [9]; 37.5% in assay [10]; 71.1% in assay [11]; 70% in assay [12]. Moreover, the growth is 88.2% in [13]; 60.5% in assay [14]; 71.5% in assay [15]; 45.4% in assay [16]; 16.1% in assay [17]; 35.2% in assay [18]. In [19], the growth was 28%.
In the case of `CCOC(=O)C(C)(C#N)C1C=CCCC1` (stereo not given), the growth in assay [1] is 96.5%; in [2], 96.7%; in assay [3] it was 95%; in assay [4], 84%; in assay [5], 83.2%; in [6] it was 92.3%. For the same compound, the growth in assay [7] was 75.1%; in [8], 63.2%; in assay [9], 84.6%; in [10], 98%; in assay [11], 92.9%; in assay [12] it was 98.8%. In addition, the growth was 68.2% in assay [13]; 91.5% in [14]; 95.1% in assay [15]; 94.8% in assay [16]; 90.6% in assay [17]; 84.1% in assay [18]. In addition, in [19], the growth is 91.9%.
Turning to `CC1=CC(=NN=c2cc(C)n([O-])c(C)c2)C=C(C)[N+]1=O`, the growth in assay [1] was 84.7%; in assay [2], 110%; in assay [3] it was 92.1%; in assay [4], 85.7%; in [5] it was 85.8%; in assay [6] it was 110%. The growth in assay [7] is 98.2%; in [8] it was 124%; in [9], 91.7%; in assay [10] it was 81.7%; in assay [11], 67.4%; in [12], 86.2%. In addition, the growth in [14] is 78%; in assay [15], 111%; in [16], 89.2%; in assay [17], 110%; in assay [18], 98.8%.
`COc1cccc(-c2nc3sccn3c2-c2ccnc(NCCCNS(=O)(=O)c3cccc(Cl)c3)c2)c1`: the growth is 39.8% in [1]; 40.6% in assay [2]; 45.5% in assay [3]; 20.4% in [4]; 71.5% in assay [5]; 37.5% in [6]. Also, the growth in assay [7] was 25.9%; in [8], 54.4%; in assay [9], 18.1%; in assay [10], 9.9% (active); in assay [11], -9.68% (active); in [12] it was 26.3%. The growth was 78.9% in assay [13]; 32.6% in assay [14]; 67.7% in assay [15]; 50.7% in assay [16]; 58% in assay [17]; 69.2% in assay [18]. For the same compound, in assay [19], the growth is 13.4%.
With `CSc1nc(NCCO)c(C#N)c(-c2cccc([N+](=O)[O-])c2)n1`, the growth was 113% in assay [1]; 88.9% in assay [2]; 90.4% in assay [3]; 73.2% in assay [4]; 120% in [5]; 93% in assay [6]. The growth is 83.9% in assay [7]; 72.6% in [8]; 99.1% in assay [9]; 99% in assay [10]; 103% in assay [11]; 99.1% in [12]. Also, the growth in assay [14] was 105%; in assay [15], 102%; in [17], 112%; in [18], 93.4%; in [19] it was 98.1%.
Take `N#Cc1c(-c2ccc(Cl)cc2)nc(N/N=C/c2cccc(Br)c2)nc1N1CCOCC1`: the growth was 94.5% in assay [1]; 68.7% in [2]; 91.4% in assay [3]; 51.2% in assay [4]; 102% in assay [5]; 71.5% in [6]. Further, the growth in [7] was 73%; in [8] it was -10.8% (active); in [9] it was 50.3%; in assay [10] it was 36.1%; in assay [11], 56%; in [12] it was 101%. For the same compound, the growth is 82% in assay [13]; 95.6% in assay [14]; 109% in assay [15]; 83.6% in assay [16]; 94.8% in assay [17]; 90.6% in assay [19].
